# Source: PubChem BioAssay
# A number with no mark means an inactive call. For part of these data: Measured potencies and affinities stand elsewhere. The source made the active and inactive calls. Unless noted, no rule for the calls is given here.
# Columns and labels:
# [1] = antimalarial activity against Dd2 strain (AID 2302;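 active = growth inhibition above 50% at the single 2 µM test dose, taken to imply half-maximal potency below 2 µM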;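 also: 0% = DMSO untreated growth and 100% = chloroquine plus artemisinin killed control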); conditions: P. falciparum Dd2 in RBCs, LDH growth readout, 72 h; at 2 µM; stronger effect = higher value
# [2] = HepG2 cytotoxicity, primary screen, cytotoxicity control for P. falciparum antimalarial project, cell-based, ATP luminescence (AID 2303;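 active = inhibition above 50%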;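 also: 0% = DMSO wells and 100% = digitonin-killed cells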); conditions: HepG2 viability, 24-48 h, at 10 µM, stronger effect = higher value
# [3] = target: L-lactate dehydrogenase (Plasmodium falciparum (isolate CDC / Honduras)) (UniProt Q27743); experiment: PfLDH activity inhibition – cell lysate, 3D7 strain, counter-screen for P. falciparum growth inhibition project (AID 2304);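 also: 0% = vehicle and 100% = reference inhibitor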; conditions: P. falciparum 3D7 crude extract, LDH APAD/NBT absorbance; at 2 µM; stronger effect = higher value
# L-lactate dehydrogenase (Plasmodium falciparum (isolate CDC / Honduras)), sequence (Q27743 whole entry, looked up): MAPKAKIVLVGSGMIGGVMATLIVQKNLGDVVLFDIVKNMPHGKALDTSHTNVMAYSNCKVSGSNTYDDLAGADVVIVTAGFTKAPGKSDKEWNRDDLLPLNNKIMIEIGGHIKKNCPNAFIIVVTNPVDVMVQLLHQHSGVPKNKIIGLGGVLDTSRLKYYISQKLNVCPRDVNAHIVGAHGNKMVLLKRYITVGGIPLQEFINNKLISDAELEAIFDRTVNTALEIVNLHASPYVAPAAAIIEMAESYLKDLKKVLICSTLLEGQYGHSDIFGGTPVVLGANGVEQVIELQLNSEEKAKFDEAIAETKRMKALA
# [4] = inhibition of 3D7 malaria parasite growth – strain 3D7 (AID 2306);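 also: 0% = DMSO wells and 100% = chloroquine plus artemisinin control wells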; conditions: P. falciparum 3D7 erythrocytic growth, LDH absorbance, 72 h; at 2 µM; stronger effect = higher value
# [5] = target: Calcium-dependent protein kinase 1 (Plasmodium falciparum (isolate 3D7)) (UniProt P62344); experiment: PfCDPK1 kinase inhibitors, biochemical, TCAMS library (AID 1159585; cut-off not given, nearly all actives have IC50 up to about 0.98 µM;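 also: inhibitors leave more ATP so luminescence rises with inhibition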); conditions: recombinant PfCDPK1, Kinase-Glo ATP depletion luminescence
# Calcium-dependent protein kinase 1 (Plasmodium falciparum (isolate 3D7)), sequence (P62344 whole entry, looked up): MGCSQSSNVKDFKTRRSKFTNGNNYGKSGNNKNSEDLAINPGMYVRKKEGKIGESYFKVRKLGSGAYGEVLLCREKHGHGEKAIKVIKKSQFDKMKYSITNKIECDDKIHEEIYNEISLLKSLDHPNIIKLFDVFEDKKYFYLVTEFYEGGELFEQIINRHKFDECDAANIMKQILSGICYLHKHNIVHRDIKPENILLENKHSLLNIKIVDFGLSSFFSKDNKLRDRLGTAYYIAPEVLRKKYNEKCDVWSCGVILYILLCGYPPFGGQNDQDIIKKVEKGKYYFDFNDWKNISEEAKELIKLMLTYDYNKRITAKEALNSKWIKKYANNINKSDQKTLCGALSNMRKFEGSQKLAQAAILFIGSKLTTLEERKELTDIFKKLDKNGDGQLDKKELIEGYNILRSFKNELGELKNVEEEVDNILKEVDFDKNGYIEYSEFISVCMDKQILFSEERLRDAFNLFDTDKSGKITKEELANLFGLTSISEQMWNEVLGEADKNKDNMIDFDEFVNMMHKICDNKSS
# [6] = target: Plasmodium falciparum protein kinase 6 (PK6, PF3D7_1337100) (UniProt Q8IDW1); experiment: PfPK6 kinase inhibitors, biochemical, TCAMS library (AID 1159586); conditions: recombinant PfPK6, Kinase-Glo ATP depletion luminescence
# Plasmodium falciparum protein kinase 6 (PK6, PF3D7_1337100), sequence (Q8IDW1 1-305): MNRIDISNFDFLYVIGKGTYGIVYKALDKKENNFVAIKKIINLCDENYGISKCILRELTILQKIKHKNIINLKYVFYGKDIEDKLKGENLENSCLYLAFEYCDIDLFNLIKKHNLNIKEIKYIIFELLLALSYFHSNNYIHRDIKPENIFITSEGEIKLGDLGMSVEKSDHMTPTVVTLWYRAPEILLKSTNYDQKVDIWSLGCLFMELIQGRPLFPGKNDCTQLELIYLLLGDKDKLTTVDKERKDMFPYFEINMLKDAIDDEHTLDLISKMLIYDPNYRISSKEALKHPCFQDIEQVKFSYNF
# [7] = target: Protein kinase 7 (PK7), Plasmodium falciparum 3D7 (PF3D7_0213400) (UniProt Q7YTF7); experiment: inhibition of Plasmodium PK7 catalytic activity – biochemical, TCAMS antimalarial set, Kinase-Glo luminescence (AID 1159587); conditions: recombinant PfPK7, Kinase-Glo ATP depletion luminescence
# Protein kinase 7 (PK7), Plasmodium falciparum 3D7 (PF3D7_0213400), sequence (Q7YTF7 1-343): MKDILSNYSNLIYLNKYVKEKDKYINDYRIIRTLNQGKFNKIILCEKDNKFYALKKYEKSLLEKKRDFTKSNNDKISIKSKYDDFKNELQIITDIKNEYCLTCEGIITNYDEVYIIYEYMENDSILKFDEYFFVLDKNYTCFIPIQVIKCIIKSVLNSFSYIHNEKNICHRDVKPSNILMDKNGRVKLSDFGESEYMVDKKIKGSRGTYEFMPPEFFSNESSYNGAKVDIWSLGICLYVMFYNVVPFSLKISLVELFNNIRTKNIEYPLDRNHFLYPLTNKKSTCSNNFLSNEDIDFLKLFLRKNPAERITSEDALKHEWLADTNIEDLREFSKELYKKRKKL
# [8] = target: Calcium-dependent protein kinase 4 (Plasmodium falciparum (isolate 3D7)) (UniProt Q8IBS5); experiment: PfCDPK4 kinase inhibitors, biochemical, TCAMS library (AID 1159588; cut-off not given, nearly all actives have IC50 up to about 0.91 µM); conditions: recombinant PfCDPK4, Kinase-Glo ATP depletion luminescence
# Calcium-dependent protein kinase 4 (Plasmodium falciparum (isolate 3D7)), sequence (Q8IBS5 whole entry, looked up): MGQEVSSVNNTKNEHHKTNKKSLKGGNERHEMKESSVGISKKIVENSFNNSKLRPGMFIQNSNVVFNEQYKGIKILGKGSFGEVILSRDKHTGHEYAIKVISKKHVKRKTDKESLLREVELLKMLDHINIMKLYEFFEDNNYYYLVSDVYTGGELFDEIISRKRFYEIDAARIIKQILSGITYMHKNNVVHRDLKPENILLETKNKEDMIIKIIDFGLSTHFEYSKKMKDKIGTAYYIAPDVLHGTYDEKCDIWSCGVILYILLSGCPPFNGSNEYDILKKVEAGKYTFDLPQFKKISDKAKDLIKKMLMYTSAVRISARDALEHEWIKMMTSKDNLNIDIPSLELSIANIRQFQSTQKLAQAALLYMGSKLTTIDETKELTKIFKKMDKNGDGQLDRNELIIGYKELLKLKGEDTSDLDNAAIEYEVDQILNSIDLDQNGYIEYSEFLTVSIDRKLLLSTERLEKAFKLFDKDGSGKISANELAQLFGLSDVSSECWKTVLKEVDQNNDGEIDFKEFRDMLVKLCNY
Structure (SMILES),growth inhibition [1],inhibition [2],inhibition [3],growth inhibition [4],outcome [5],outcome [6],outcome [7],outcome [8]
Cc1cccc2[nH]c(-c3cccc(-c4ccc(NC(=O)NCc5cccc(F)c5)cc4)c3)nc12,83% (active),40%,-4%,101% (active),inactive,inactive,inactive,inactive
C[C@@H](NCCc1cccc(Cl)c1)[C@@H](O)c1ccc(OCCCCCCOc2ccc([C@H](O)[C@@H](C)NCCc3cccc(Cl)c3)cc2)cc1,100% (active),96% (active),-1%,100% (active),inactive,inactive,inactive,inactive
COc1ccc(-c2cc(NCc3ccc(-n4ccnc4)cc3)nc(Nc3ccccc3)n2)cc1,79% (active),8%,0%,101% (active),inactive,inactive,inactive,inactive
COc1cc2nc(N3CCC(CNC(=O)c4ccc(-c5ccccc5)cc4)CC3)nc(N)c2cc1OC,92% (active),11%,-1%,93% (active),inactive,inactive,inactive,inactive
COc1ccc(-c2nc3c4cc(I)ccc4c4ccccc4c3[nH]2)cc1,16%,4%,-3%,96% (active),inactive,inactive,inactive,inactive
CC(C)c1sc(N2CCN(C)CC2)nc1C(=O)NCCc1cccc(Cl)c1,15%,9%,-1%,91% (active),inactive,inactive,inactive,inactive
Cc1ccccc1OCCCN1CCN(CC(c2ccc(F)cc2)N2CCN(C(C)C)CC2)CC1 (configuration not stated),64% (active),20%,2%,99% (active),inactive,inactive,inactive,inactive
CCN(C(=O)c1ccc(NC(=O)c2cccs2)cc1)c1nc2c(C)cccc2s1,85% (active),24%,-3%,89% (active),inactive,inactive,inactive,inactive
Cc1ccccc1N1CCN(c2ccc(C(=O)Nc3ccccc3)cn2)CC1,69% (active),44%,-5%,95% (active),inactive,inactive,inactive,inactive
C=CCOC(=O)N1CCC(CNCc2ccc(-c3cccc(-c4nc5c(C)cccc5[nH]4)c3)cc2)C1 (configuration not stated),99% (active),25%,-5%,102% (active),inactive,inactive,inactive,inactive
CC(Cc1ccc(NC(=O)c2ccc(CNCc3ccccc3)cc2)cc1)N(CCc1cccc(Cl)c1)C(=O)OC(C)(C)C (configuration not stated),2%,16%,-2%,95% (active),inactive,inactive,inactive,inactive
CCCN1CCC(NCc2cn(C)nc2-c2ccc(Oc3ccccc3)cc2)CC1,44%,34%,-3%,88% (active),inactive,inactive,inactive,inactive
O=C(CNc1ccc(Cl)c(S(=O)(=O)N2CCCC2)c1)Nc1ccc(Br)cc1F,97% (active),18%,4%,99% (active),inactive,inactive,inactive,inactive
COc1cccc(NC(=O)c2cc([N+](=O)[O-])ccc2NC(=O)CN2CCc3ccccc3C2)c1,37%,5%,-1%,100% (active),inactive,inactive,inactive,inactive
O=C(NCCOc1ccccc1)[C@H](Cc1ccccc1)Nc1ccnc(NCC2CCCCC2)n1,73% (active),80% (active),5%,96% (active),inactive,inactive,inactive,inactive
COc1ccc2nc(NC3=NC4(c5ccccc5)N=C(Nc5nc6ccc(OC)cc6[nH]5)NC4(c4ccccc4)N3)[nH]c2c1 (configuration not stated),85% (active),-5%,-6%,100% (active),inactive,inactive,inactive,inactive
O=C(c1ccc(-c2cccc(-c3nc4ccc(F)cc4[nH]3)c2)cc1)N1CCCCC1CN1CCC(O)C1 (configuration not stated),-4%,11%,-1%,91% (active),inactive,inactive,inactive,inactive
CN(C)c1ccc(C=C2SC(=O)NC2=Nc2ccccc2)cc1,96% (active),42%,6%,97% (active),inactive,inactive,inactive,inactive
Nc1nc(N)c2c(ccc3nccc32)[nH]1,-1%,58% (active),8%,88% (active),inactive,inactive,inactive,inactive
Nc1cccc(CNCc2cccc(-c3ccc(-c4nc5ccccc5[nH]4)cc3)c2)c1,92% (active),-1%,-2%,101% (active),inactive,inactive,inactive,inactive

Structure (SMILES),growth inhibition [1],inhibition [2],inhibition [3],growth inhibition [4],outcome [5],outcome [6],outcome [7],outcome [8]
CCN(CC)S(=O)(=O)c1ccc(C(=O)Oc2ccccc2N(Cc2ccc(OC)cc2)C2=NS(=O)(=O)c3ccccc32)cc1,63% (active),0%,-3%,98% (active),inactive,inactive,inactive,inactive
COc1ccc(-c2cc(-c3nc4ccc(CN)cc4[nH]3)c(=O)n(C)c2)cc1OC,56% (active),-12%,4%,85% (active),inactive,inactive,inactive,inactive
O=C(NCCc1ccccc1)N(Cc1ccc(-c2cccc(CN3CCNCC3)c2)cc1)C1CCN(Cc2ccccc2)CC1,29%,27%,-1%,90% (active),inactive,inactive,inactive,inactive
O=C(/C=C/c1ccc(Cl)c(Cl)c1)N1CCN(C(=O)Nc2ccc(C(F)(F)F)cc2)CC1,101% (active),47%,4%,98% (active),inactive,inactive,inactive,inactive
CC(C)[C@H](NC(=O)c1ccc(O)c(-c2cccc(C(F)(F)F)c2)c1)C(=O)NC1CCCc2ccccc21 (some centres not stated),25%,2%,7%,82% (active),inactive,inactive,inactive,inactive
O=C(NCCN1CCOCC1)c1ccc(-c2ccc(CNCCCc3ccccc3)cc2)nc1,10%,-11%,-1%,97% (active),inactive,inactive,inactive,inactive
CS(=O)(=O)Nc1ccc2c(C3CCN(CCC4CCN(C(=O)/C=C/c5ccc(Cl)c(Cl)c5)CC4)CC3)c[nH]c2c1,63% (active),35%,-3%,99% (active),inactive,inactive,inactive,inactive
NCCCCc1c(-c2ccc(Cl)c(Cl)c2)[nH]c2ccc(Cl)cc12,20%,33%,-9%,97% (active),inactive,inactive,inactive,inactive
CCCc1ccc(C(=O)N2[C@@H](c3nccs3)[C@@H](C(N)=O)C[C@@]2(CC(C)C)C(=O)O)cc1,80% (active),16%,1%,94% (active),inactive,inactive,inactive,inactive
Cc1cccc2[nH]c(-c3ccc(-c4cccc(NC(=O)COc5ccccc5C(N)=O)c4)s3)nc12,19%,80% (active),-6%,99% (active),inactive,inactive,inactive,inactive
COC(=O)c1cccc(CNCc2cccc(-c3ccc(-c4nc5c(C)cccc5[nH]4)s3)c2)c1,65% (active),-4%,1%,103% (active),inactive,inactive,inactive,inactive
Cc1[nH]c(C)c(-c2ccc(-c3ccccc3C(F)(F)F)nc2)c(=O)c1Br,96% (active),-3%,-3%,97% (active),inactive,inactive,inactive,inactive
O=C(Nc1cccc(-c2ccc(-c3nc4ccccc4[nH]3)cc2)c1)c1ccncc1,58% (active),30%,-1%,100% (active),inactive,inactive,inactive,inactive
O=C(Nc1cccc(C(F)(F)F)c1)c1ccc(S(=O)(=O)NC2CCN(CC3CCCCC3)C2)cc1 (configuration not stated),-3%,16%,-4%,92% (active),inactive,inactive,inactive,inactive
O=C(Nc1ccc(C(=O)Nc2ccc(C3=NCCN3)cc2)cc1)Nc1ccc(C2=NCCN2)cc1,95% (active),-8%,-7%,94% (active),inactive,inactive,inactive,inactive
Cc1cccc(OCC(=O)Nc2cccc(NC(=O)COc3cccc(C)c3)n2)c1,30%,-3%,0%,98% (active),inactive,inactive,inactive,inactive
CN1CCN(C(C(=O)NCc2cc(Cl)cc(Cl)c2)c2ccccc2-c2ccsc2)CC1 (configuration not stated),80% (active),11%,2%,95% (active),inactive,inactive,inactive,inactive
Cc1nnsc1C(=O)Nc1cccc(-c2ccc(-c3nc4ccc(F)cc4[nH]3)cc2)c1,89% (active),51% (active),4%,100% (active),inactive,inactive,inactive,inactive
Cc1cc(N2CCN(CC3CCN(C)CC3)CC2)nc(Nc2ccc(Cl)cc2)n1,89% (active),20%,-6%,99% (active),inactive,inactive,inactive,inactive
